# Measured values from PubChem BioAssay (NCI).
# The panel holds about 79,000 compounds, 15% with a hit somewhere; the sample as a whole holds those more often. Unmarked numbers belong to inactive results. Activity calls are given as the source filed them. No stated cut-off is given here; in the data, active means growth inhibition above about 70%; inactive means the rest.
# Assay: NCI Yeast Anticancer Drug Screen. Data for the sgs1 mgt1 strain (AID 161);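 further: 0% = growth of cultures given vehicle only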
# Conditions: S. cerevisiae sgs1 mgt1 strain, at 50.0 µM, active compounds read high
# In short: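 Mutant yeast exposed to compound; growth scored against vehicle-only wells.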
row,SMILES,growth inhibition
1,N=C(N)SCCC(=O)O,-39.7%
2,CCOC(=O)/C=C(\C)c1ccc(OC)cc1,-3.3%
3,O=c1/c(=C/c2cccc([N+](=O)[O-])c2)sc2nc3ccccc3n12,-18.1%
4,Nc1cc(C(=O)O)cc2ccccc12,0.1%
5,CNC(=O)CN(CC(N)=O)C(=O)NC,-27.6%
6,Cc1cccc(C(=O)N(C)C)c1,-6.4%
7,CC(=O)Oc1c(C)cc2c(c1C)C(C)(C)CN2C(=O)C(C)(C)C,17.6%
8,c1ccc(-c2cc3c(nn2)[nH]c2ccccc23)cc1,-2.25%
9,CCOC(=O)c1cc2ccccc2nc1N,-7.15%
10,O=C1c2ccccc2C(O)(C#Cc2ccccc2)c2c1c(-c1ccccc1)c1ccccc1c2-c1ccccc1 (stereo not given),15.7%
11,CC(=O)Nc1cc(Cl)cc2[nH]c(C)nc12,-0.6%
12,O=[N+]([O-])c1ccccc1N=Nc1c(O)[nH]c2c(Cl)cc(Cl)cc12,-31.9%
13,N#CCc1c(Cl)ccc(Cl)c1Cl,44.6%
14,COc1ccccc1NCS(=O)(=O)O,-5.95%
15,CCCCCCCCCCCC(=O)N/N=C(\C)c1cccc2ccccc12,94% (active)
16,C/C=C/c1nc2c(c(=O)n(C)c(=O)n2C)n1C,-6%
17,Cn1cc(S(C)=O)c(=O)c2ccccc21 (stereo not given),-5.6%
18,S=C(S)N1CCN(c2ccc(Cl)c(Cl)c2)CC1,20.9%
19,COCC(=O)Nc1ccccc1,2.1%
20,C=C1C(=O)O[C@H]2[C@H]1CC(=O)/C(C)=C/CC[C@@]1(C)O[C@@H]21,32.8%

row,SMILES,growth inhibition
1,CCCCNC(=O)OCC,2.4%
2,Cc1cc(N)cc(C)n1,-14.8%
3,CCCCCC(CCCC)OC(=O)Nc1ccccc1 (stereo not given),10%
4,C=CCOC(=O)C(C)OC(=O)/C(Cl)=C/C(=O)O (stereo not given),16.4%
5,Nc1ccc(P(=O)(O)c2ccc(N)cc2Br)c(Br)c1,18.4%
6,COc1ccc(-c2nnc(Cl)o2)cc1,-6.75%
7,O=C(CN1C(=O)c2ccccc2C1=O)OCC(=O)c1ccccc1,1.5%
8,CCC(=O)C(CC)c1ccccc1OC (stereo not given),4.65%
9,Cc1ccc2nc(C(O)C(O)C(O)CO)[nH]c2c1 (stereo not given),10.7%
10,CC(=O)Oc1ccc2c(c1)CCC1C2CCC2(C)CC(OC(C)=O)CC12 (stereo not given),-19.2%
11,Cc1ccc(C(=O)N(Cc2ccccc2)Cc2ccccc2)cc1N=NN(C)C,-55.6%
12,CC1CCCC(=O)CCC1,-9.05%
13,CCCCCCC(C(=O)O)C(=O)O,23.6%
14,CN1CCC/C1=N\c1ncn[nH]1,-4.45%
15,Cc1cccc2c1CCC21OC(=O)c2c1cc(F)c1ccccc21 (stereo not given),-8.5%
16,Cc1c2ccccc2nc(CSCC(O)CO)[n+]1[O-] (stereo not given),12.3%
17,O=C1CC2CCCCC2=C1O (stereo not given),14.1%
18,CC1C2(C)OCC(C#N)(C(=N)O2)C1(C#N)C#N (stereo not given),-44.5%
19,N#CCCN(CCC#N)c1ccc(/C=C2\N=C(c3cc([N+](=O)[O-])ccc3Cl)OC2=O)cc1,-16.4%
20,C1CCN(c2nn[nH]n2)CC1,3.75%

# Assay: NCI Yeast Anticancer Drug Screen. Data for the cln2 rad14 strain (AID 165);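 further: 0% = growth equal to vehicle treated cultures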
# Conditions: S. cerevisiae cln2 rad14 strain, at 50.0 µM, active compounds read high
# In short: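 cln2 rad14 yeast strain; compound exposure; growth inhibition read vs vehicle controls.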
row,SMILES,growth inhibition [%]
1,N=C(N)SCCC(=O)O,-69.6
2,CCOC(=O)/C=C(\C)c1ccc(OC)cc1,-7.5
3,O=c1/c(=C/c2cccc([N+](=O)[O-])c2)sc2nc3ccccc3n12,-4.65
4,Nc1cc(C(=O)O)cc2ccccc12,-7.95
5,CNC(=O)CN(CC(N)=O)C(=O)NC,0.65
6,Cc1cccc(C(=O)N(C)C)c1,-17.8
7,CC(=O)Oc1c(C)cc2c(c1C)C(C)(C)CN2C(=O)C(C)(C)C,-7.15
8,c1ccc(-c2cc3c(nn2)[nH]c2ccccc23)cc1,-30.2
9,CCOC(=O)c1cc2ccccc2nc1N,-21.5
10,O=C1c2ccccc2C(O)(C#Cc2ccccc2)c2c1c(-c1ccccc1)c1ccccc1c2-c1ccccc1 (stereo not given),9.75
11,CC(=O)Nc1cc(Cl)cc2[nH]c(C)nc12,-0.25
12,O=[N+]([O-])c1ccccc1N=Nc1c(O)[nH]c2c(Cl)cc(Cl)cc12,-16.2
13,N#CCc1c(Cl)ccc(Cl)c1Cl,3.9
14,COc1ccccc1NCS(=O)(=O)O,-60.2
15,CCCCCCCCCCCC(=O)N/N=C(\C)c1cccc2ccccc12,59.8
16,C/C=C/c1nc2c(c(=O)n(C)c(=O)n2C)n1C,-28.8
17,Cn1cc(S(C)=O)c(=O)c2ccccc21 (stereo not given),-13.9
18,S=C(S)N1CCN(c2ccc(Cl)c(Cl)c2)CC1,2.95
19,COCC(=O)Nc1ccccc1,1.55
20,C=C1C(=O)O[C@H]2[C@H]1CC(=O)/C(C)=C/CC[C@@]1(C)O[C@@H]21,21.4

row,SMILES,growth inhibition [%]
1,CCCCNC(=O)OCC,-26.8
2,Cc1cc(N)cc(C)n1,0.7
3,CCCCCC(CCCC)OC(=O)Nc1ccccc1 (stereo not given),-7
4,C=CCOC(=O)C(C)OC(=O)/C(Cl)=C/C(=O)O (stereo not given),-29.4
5,Nc1ccc(P(=O)(O)c2ccc(N)cc2Br)c(Br)c1,1.55
6,COc1ccc(-c2nnc(Cl)o2)cc1,-25.9
7,O=C(CN1C(=O)c2ccccc2C1=O)OCC(=O)c1ccccc1,0.4
8,CCC(=O)C(CC)c1ccccc1OC (stereo not given),16.5
9,Cc1ccc2nc(C(O)C(O)C(O)CO)[nH]c2c1 (stereo not given),-11.6
10,CC(=O)Oc1ccc2c(c1)CCC1C2CCC2(C)CC(OC(C)=O)CC12 (stereo not given),2.95
11,Cc1ccc(C(=O)N(Cc2ccccc2)Cc2ccccc2)cc1N=NN(C)C,-8.2
12,CC1CCCC(=O)CCC1,7.15
13,CCCCCCC(C(=O)O)C(=O)O,13.2
14,CN1CCC/C1=N\c1ncn[nH]1,-65.3
15,Cc1cccc2c1CCC21OC(=O)c2c1cc(F)c1ccccc21 (stereo not given),2.55
16,Cc1c2ccccc2nc(CSCC(O)CO)[n+]1[O-] (stereo not given),-55.6
17,O=C1CC2CCCCC2=C1O (stereo not given),17.9
18,CC1C2(C)OCC(C#N)(C(=N)O2)C1(C#N)C#N (stereo not given),-18.3
19,N#CCCN(CCC#N)c1ccc(/C=C2\N=C(c3cc([N+](=O)[O-])ccc3Cl)OC2=O)cc1,25
20,C1CCN(c2nn[nH]n2)CC1,-10.3
